From PubChem BioAssay AID720519 (National Center for Advancing Translational Sciences (NCATS), 2013) come the findings set out here.

Records with an inconclusive call do not appear. Calls of active or inactive are those of the source. The call rests on the fitted dose curve; in most records, active means well fitted activation curve with a large enough effect; inconclusive means small, poorly fitted or top-dose-only effect; inactive means flat fitted curve, though single readings scatter.

The nature of the experiment: qHTS for Inhibitors of Cell Surface uPA Generation: Confirmatory Assay for Cherry-picked Compounds. Further: 0% is about no effect. Particulars: cell surface uPA activity generation, qHTS confirmation; series mostly up to 115 µM; inhibition: at the top concentration. The procedure, abridged:
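RAW 264.7 cells at 4000/well, incubated overnight, then treated with compounds. After 24 h at 37 C, viability was read by ATPlite luminescence. An increase in signal indicates blocked uPA-dependent LF entry.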
On the technique in general: qHTS replaces the single test concentration by a dilution series.
`NC(=O)CC(NC(=O)Cc1cccc2ccccc12)c1ccc(N2CCN(c3ccccc3)CC2)c([N+](=O)[O-])c1` (centres undefined): the “inhibition” value was 0.273% (inactive).

As for `O=C(NNC(=O)c1cccnc1)c1ccncc1`, the “inhibition” value is -1.17% (inactive).

As to `CC(C)N1CCc2c(sc(NC(=O)CCc3ccccc3)c2C(N)=O)C1`, the “inhibition” value was 6.59% (inactive).

Take `CC1=CC(C)C(C[N+]2(C)CCCCC2)C(C)C1` (centres undefined): the “inhibition” value is -2.55% (inactive).

Take `COc1cc(NC(=O)CSc2nnc3ccc(-c4ccncc4)nn23)cc(OC)c1`: the “inhibition” value is 1.04% (inactive).

Consider `COc1ccccc1CN1CC(C(=O)NCc2cccc(C)n2)CCC1=O` (centres undefined), for which the “inhibition” value is -2.28% (inactive).

With `Fc1ccc(N2CCN(c3nc(CN4CCOCC4)nc4scc(-c5ccccc5)c34)CC2)cc1`, the “inhibition” value was -2.29% (inactive).

For `Cc1ccccc1NC1c2ccccc2C(=O)N1Cc1ccco1` (centres undefined), the “inhibition” value is -2.23% (inactive).

In the case of `CCCCOc1ccc(S(=O)(=O)N2CCCCC2)cc1`, the “inhibition” value was -1.94% (inactive).

Regarding `COc1cc(C2NC(=O)NC(C)=C2C(=O)OCC2CCCCC2)ccc1O` (centres undefined), the “inhibition” value is -0.323% (inactive).

On to `CN(/N=C/c1cc(Cl)cc(Cl)c1O)C(=S)NC(C)(C)C`, for which the “inhibition” value was -3.36% (inactive).

For the compound `COCCN(CCOC)c1nc(-c2ccc(C)cc2)nc2ccccc12`, the “inhibition” value is -3.08% (inactive).

As to `CCOc1ccc(Cl)cc1/C=N/NC(=O)c1ccccc1`, the “inhibition” value is -0.983% (inactive).

Regarding `Cc1c(C(=O)N2CCN(S(=O)(=O)c3cccs3)CC2)oc2ccc(F)cc12`, the “inhibition” value is -0.992% (inactive).

For `O=C(COc1cc2oc(=O)cc(-c3ccccc3)c2cc1Cl)NC(Cc1c[nH]c2ccc(O)cc12)C(=O)O` (centres undefined), the “inhibition” value is 0.485% (inactive).

Turning to `Cc1ccc(S(=O)(=O)N2CCC(C)CC2)cc1`, the “inhibition” value was 1.99% (inactive).

On to `COc1ccccc1NC(=O)Cn1nnc(-c2ccccc2NC(=O)c2cc3ccccc3oc2=O)n1`, for which the “inhibition” value was -2.06% (inactive).

In the case of `COc1ccc(OC)c(NC(=O)C2CC2c2ccccc2)c1` (centres undefined), the “inhibition” value is -2.61% (inactive).

On to `O=C(C1=C[C@H](c2ccccc2)C[C@H](OCCCCO)O1)N1CCN(Cc2ccc3c(c2)OCO3)CC1`, for which the “inhibition” value was -3.49% (inactive).

As to `COc1cccc(NC(=O)CN(C)C(=O)c2csc3c2CCCC3)c1`, the “inhibition” value is 2.11% (inactive).

On to `CCCOc1ccc(CC2CCC(=O)NC2=O)cc1` (centres undefined), for which the “inhibition” value is -2.42% (inactive).

In the case of `CN(Cc1ccc(C(C)(C)C)cc1)C(=O)Cc1ccc(S(=O)(=O)N2CCOCC2)s1`, the “inhibition” value was -3.48% (inactive).

With `COc1ccc(S(=O)(=O)c2c(O)c3ccc(C(=O)Nc4ccccc4)cc3[nH]c2=O)cc1`, the “inhibition” value is -2.77% (inactive).

On to `COc1cccc(-n2c(SCC(=O)Nc3cc(C)on3)nc3c([nH]c4ccccc43)c2=O)c1`, for which the “inhibition” value was 10.4% (inactive).

As to `CCOc1ccc(CCNC(=O)Cc2ccc(NC3=NC4CS(=O)(=O)CC4S3)cc2)cc1OCC` (centres undefined), the “inhibition” value was 2.7% (inactive).

As to `CCCS(=O)(=O)c1ccc(COC(=O)Cc2ccc([N+](=O)[O-])cc2)cc1`, the “inhibition” value is -2.02% (inactive).

Turning to `CC/C(=N\Nc1ccccc1[N+](=O)[O-])c1ccc(O)cc1`, the “inhibition” value is -2% (inactive).

Turning to `COc1ccc(C2C(C(=O)c3ccc(C)o3)=C(O)C(=O)N2CC2CCCO2)cc1OC` (centres undefined), the “inhibition” value is 0.493% (inactive).

`O=C(Cc1n[nH]c(=O)c2ccccc12)Nc1cccc(S(=O)(=O)N2CCCCCC2)c1`: the “inhibition” value is -3.3% (inactive).

As for `COc1ccc(NC(=O)CCNS(=O)(=O)c2ccccc2F)cc1S(=O)(=O)N1CCOCC1`, the “inhibition” value is -1.83% (inactive).

`CCOC(=O)Cc1csc(NC(=O)Nc2cccc(OC)c2)n1`: the “inhibition” value was 1.72% (inactive).

As for `Cc1ccn(CCC(=O)N2CCc3ccccc32)n1`, the “inhibition” value is -1.7% (inactive).

With `COc1cccc(NC(=O)CSc2nc3ncc(Br)cc3[nH]2)c1`, the “inhibition” value was -0.495% (inactive).

Turning to `Cc1ccnc(NS(=O)(=O)c2ccc(NC(=O)C3C4C=CC(C4)C3C(=O)O)cc2)n1` (centres undefined), the “inhibition” value was 1.92% (inactive).

With `CC1(CC(=O)N/N=C/c2cc(Br)c(O)cc2O)OCCO1`, the “inhibition” value was -3.24% (inactive).

Regarding `COC(=O)CCSCC(=O)N1N=C(c2ccc(OC)cc2)CC1c1cccc(OC)c1OC` (centres undefined), the “inhibition” value is -3.06% (inactive).

`Cc1ccc(NC(=O)CS(=O)Cc2nc(-c3ccc(C)cc3)oc2C)cc1` (centres undefined): the “inhibition” value was -2.57% (inactive).

Consider `CCOCCCn1c(SCC(=O)Nc2oc(C)c3c(C)n[nH]c(=O)c23)nc2ccccc2c1=O`, for which the “inhibition” value is -2.17% (inactive).

For `Cc1cc2[nH]c(=O)c(=O)[nH]c2cc1S(=O)(=O)NC1CCC(C)CC1` (centres undefined), the “inhibition” value is -1.26% (inactive).

The inhibition is the change of the read-out against control, counted positive when it falls.
